# Screening data (PubChem BioAssay)
# An excerpt weighted towards active compounds, which were near 3.3% of everything screened.
# UBC13 inh – human UBC13 polyubiquitination inhibition; P61088; 330,000 tested, 0.47% active; inhibition, % at 20 µM; UBC13 polyubiquitin chain formation, TR-FRET; in the data active = inhibition above about 45%, passing the limit was not always enough
# Target sequence (P61088 whole entry, looked up): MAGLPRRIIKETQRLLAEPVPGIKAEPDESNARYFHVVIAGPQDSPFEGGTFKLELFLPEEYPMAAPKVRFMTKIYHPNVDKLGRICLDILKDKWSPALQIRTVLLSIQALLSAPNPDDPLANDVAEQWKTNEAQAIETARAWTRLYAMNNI
# NR3A LBD binder – modulators (binders) of human NR3A ligand-binding domain. AID 1259313. 340,000 tested, 2.5% active. NR3A LBD differential scanning fluorimetry, Tm shift; 0% = protein alone, 100% = glycine-bound protein. Tm shift relative to glycine control, % at 25 µM;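 active = melting temperature shift of at least 10% of the positive control shift, at one fixed dose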
# UBC9 SUMO inh – blocks human SUMOylation mediated by UBC9. P63279. 290,000 tested, 0.36% active. inhibition, % at 35 µM. HTRF SUMOylation assay, SAE1/SAE2 + UBC9, in vitro; in the data active = inhibition above about 50%, passing the limit was not always enough
# Target sequence (P63279 whole entry, looked up): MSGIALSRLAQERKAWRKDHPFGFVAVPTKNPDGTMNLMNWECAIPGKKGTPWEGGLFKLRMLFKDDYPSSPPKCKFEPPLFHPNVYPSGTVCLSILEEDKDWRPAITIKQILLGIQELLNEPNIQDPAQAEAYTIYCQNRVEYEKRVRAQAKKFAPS
# sPLA2-III inh – Blocks human group III sPLA2 activity; QFRET BODIPY PC-A2 liposome hydrolysis, fluorescence; inhibition, % at 12.2 µM; 370,000 tested, 0.56% active; AID 743126;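 active = inhibition above mean plus 3 SD of compounds lying within the high and low control bounds, cut at about 19% in these data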;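 also: 0% = median of test compound wells and 100% = no enzyme DMSO wells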
# * marks the source's active call; other numbers are inactive results; · = not tested or not shown.
SMILES,UBC13 inh,NR3A LBD binder,UBC9 SUMO inh,sPLA2-III inh
CCC(=O)N(Cc1ccccc1)c1ccccc1C(=O)Nc1cc(OC)ccc1OC,·,·,·,2
CCOC(=O)[C@]12CCCCC/C=C\1N(CCc1ccc(Cl)cc1)C(=O)[C@H]2CC(=O)NCC1CCCCC1,·,·,·,-6
CCOc1ccc(C(=O)Nc2ccc(NC(=O)c3ccccc3)c(C)c2)cc1[N+](=O)[O-],-4,18*,23,-4
O=C(Nc1ccccc1)N1C(=O)C2(OCCO2)c2ccccc21,2,13*,18,1
Cc1cccc(OCC(=O)N/N=C/c2cn[nH]c2-c2ccc(Cl)c(Cl)c2)c1,6,27*,1,-24
CCCCNS(=O)(=O)c1ccc2nc(SCC(=O)Nc3cccc(F)c3)[nH]c2c1,3,17*,-6,-38
Oc1ccccc1C=NN=Cc1ccccc1Cl,·,13*,·,10
Cc1ccc(OCC(=O)N(Cc2ccc(N(C)C)cc2)C2CCS(=O)(=O)C2)cc1 (configuration not stated),-3,17*,14,-2
O=[N+]([O-])c1cc(C(F)(F)F)ccc1NCCc1c[nH]c2ccc(O)cc12,-22,29*,-17,-23
CC(C)c1ccccc1NC(=S)NC(=O)C1CCCCC1,-3,0,·,10
C=CCNC(=O)NC[C@@]1(C(=O)OC)CC(=O)N(C)[C@@H]1c1ccccc1,·,·,·,1
O=C(Nc1nccs1)c1ccc(-c2ccc(F)c(Cl)c2)o1,7,14*,4,-12
Nc1cc(Cl)nc(N/N=C/c2c(O)ccc3ccccc23)n1,30,28*,4,-3
CCCCn1c(NC(=O)c2ccco2)c(S(=O)(=O)c2ccc(C)cc2)c2nc3ccccc3nc21,·,-1,100*,-39
CCOC(=O)N1CCN(C(=O)c2ccc(OCC)c(OCC)c2)CC1,2,10*,11,8
CCOC(=O)[C@]12CCCC=C1N(CCCOC)C(=O)[C@@H]2CC(=O)NCc1ccc(OC)c(OC)c1,·,·,·,15
CCOc1ccc(CNC(=S)N/N=C\c2ccc([N+](=O)[O-])cc2)cc1,-4,24*,-4,-2
O=C(NCCc1ccccc1F)c1cc2ccccn2n1,·,·,·,-4
COc1ccc(/C=N/NC(=O)CCCOc2ccc(Cl)cc2Cl)cc1[N+](=O)[O-],22,12*,-9,8
CCOC(=O)C1=NOC(C(=O)NCCO)(C(=O)C2CC2)C1 (configuration not stated),·,·,·,12
COc1cccc(-c2csc(Nc3ccc(Oc4ccccc4)cc3)n2)c1,·,·,·,3
O=C1NN(c2ccc(F)c(Cl)c2)C(=O)/C1=C\c1cccc(OC(=O)c2cccs2)c1,10,24*,6,-15
Oc1ccc(/C=N/Nc2ccnc3cc(Cl)ccc23)c(O)c1,-8,27*,26,-36
CCOC(=O)c1sc(NC(=O)c2cccc(S(=O)(=O)N3c4ccccc4CC3C)c2)cc1C (configuration not stated),0,13*,36,6
COc1ccc2cc1Oc1ccc(cc1)CC1c3c(cc(OC)c4c3Oc3cc5c(cc3O4)CCNC5C2)CCN1C (configuration not stated),110*,-8,-10,·
SMILES,UBC13 inh,NR3A LBD binder,UBC9 SUMO inh,sPLA2-III inh
c1nc2nc3c(c(N4CCCC4)n2n1)CCCC3,·,·,·,4
O=[N+]([O-])c1ccccc1/C=C/C=N/Nc1ccc(S(=O)(=O)Nc2ccc(Cl)cc2)cc1[N+](=O)[O-],-71,11*,1,-3
Cc1ccc(NC(=O)COC(=O)Cc2c[nH]c3ccccc23)cc1F,2,14*,·,-87
O=C(NN=Cc1ccc(O)cc1)C(=O)NN=Cc1ccc(O)cc1,·,8,·,-4
COc1ccc2nc(NC(C)=O)sc2c1,6,1,14,-1
COc1ccc(NC(=S)NNc2ccc(S(=O)(=O)Nc3ccccc3C(=O)O)cc2[N+](=O)[O-])cc1,-28,16*,-1,-56
CC(C)NC(=O)C1CCN(C(=O)C(C(=O)c2ccccc2)n2cc(Cl)ccc2=O)CC1 (configuration not stated),3,1,21,0
CN(CC(=O)Nc1cccc(F)c1)C(=O)c1cc(-c2cccs2)nn1-c1ccccc1,-7,-7,·,-13
Cc1cccc(C(=O)Oc2cc(C)[nH]c(=O)c2[N+](=O)[O-])c1,-1,2,10,9
CCOc1ccc(Nc2cc(C)c3ccccc3n2)cc1,4,22*,7,-2
O=C(Nc1ccc(C(O)(C(F)(F)F)C(F)(F)F)cc1)c1c(F)cccc1F,·,·,·,-24
CN(CC(=O)Nc1cccc(F)c1)C(=O)c1cn(-c2ccccc2)nc1-c1ccc(Cl)cc1,7,27*,·,-16
CC(C)CCOCC(O)CCC(=O)NNC(=S)Nc1ccccc1 (configuration not stated),2,0,27,13
CN1C(=O)c2cc(NC(=O)Nc3ccccc3)ccc2OC[C@H]2O[C@@H](CC(=O)NCC(F)(F)F)CC[C@@H]21,·,·,·,-17
CCn1cc(/C=N/NC(=O)c2cc3c(ccc4ccccc43)o2)c2ccccc21,-8,26*,28,-5
COc1ccccc1C(=O)NC(=S)/C=C1/N(C)c2ccccc2C1(C)C,-32,-20,11,20*
C(/C=C\c1ccco1)=NN1CCN(Cc2cccc3ccccc23)CC1,·,·,·,10
NS(=O)(=O)c1ccc(NC(=O)COC(=O)c2cn(-c3ccccc3)nc2-c2ccccc2)cc1,4,22*,24,-26
Cc1cc(C(=O)N/N=C/c2ccc(OCc3ccccc3)cc2)c(C)o1,-12,14*,-25,-14
CC(=O)Nc1cccc(NC(=O)CSc2nnnn2C)c1,·,·,5,15
O=C(/C=C/c1ccccc1)NC(=S)NNC(=O)c1cccnc1,-8,0,-26,9
CC(C)c1cc(C(C)C)c(S(=O)(=O)N2CCCC(C(=O)N3CCN(Cc4ccccc4)CC3)C2)c(C(C)C)c1 (configuration not stated),·,·,·,-3
CC(=O)N1CCc2cc(S(=O)(=O)NC3CCN(C(=O)CCl)CC3)ccc21,·,·,·,-1
CCOc1ccc(-n2c(SCC(=O)Nc3ccccc3-c3ccccc3)nnc2-c2ccccc2)cc1,·,·,·,-14
CCCC(=O)OCCNc1cc(SCCC(=O)OC)c2nonc2c1[N+](=O)[O-],-15,0,74*,9
SMILES,UBC13 inh,NR3A LBD binder,UBC9 SUMO inh,sPLA2-III inh
COC(=O)[C@]12CCCCC=C1N(Cc1ccc(OC)cc1)C(=O)[C@@H]2CC(=O)N1CCC(c2ccccc2)CC1,·,·,·,-3
CCC[C@H]1[C@@H](OC(=O)NC2CCC2)CC[C@@]23CCCN2C(=O)CCC[C@@H]13,·,·,·,2
O=C(Nc1ccccc1)Nc1ccc(Cl)c([N+](=O)[O-])c1,-9,23*,4,2
CCc1cccc2c(C(=O)C(NCCCOC)c3ccccc3)c[nH]c12 (configuration not stated),28,-1,6,-7
C=CCN1C(=O)[C@@H](CC(=O)NCCCOCCCC)[C@]2(C(=O)OC)CCCCC=C12,·,·,·,-5
C=CCNC(=S)Nc1ccc(Br)cc1F,-15,0,-5,14
O=C(CC1CCCC1)N[C@H](C(=O)N1CCC[C@H]1C(=O)NCCc1ccccc1Cl)c1ccccc1,·,·,·,6
Nn1c(SCC(=O)Nc2nccs2)nnc1-c1cc(-c2ccccc2)n[nH]1,·,·,·,-5
CCC[C@H]1[C@@H](N)CC[C@@]23CCCN2C(=O)CCC[C@@H]13,·,·,·,7
Clc1ccc2c(N/N=C/c3ccc(Br)cc3)ccnc2c1,·,33*,-15,0
